Laboratory results published in the supplement of paper PMC8975748.
Structures can show the parent of a compound that is named as a salt.

tested on: Saccharomyces cerevisiae BY4741 SeMeCo community; assay: z-score of subpopulation abundance vs DMSO median, subpopulation auxotrophic for L; higher = larger share of this subpopulation than in DMSO controls; details: 10 µM; 24 h; SM minimal medium; subpopulation (auxotrophy): L
Method: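 Fluorescent four-plasmid SeMeCo (self-establishing metabolically cooperating S. cerevisiae BY4741 community; plasmids pH-mRuby2, pL-mWasabi, pU-eCFP, pM-TagRFP657) was grown 24 h in minimal SM medium with each Selleck FDA-approved drug at 10 µM in 384-well plates. Cells were fixed and imaged by high-content confocal microscopy. For each auxotrophic subpopulation (and the prototroph), a z-score gives the deviation from the DMSO vehicle-control population median.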

| Compound | z-score of subpopulation abundance |
| --- | --- |
| CN(C)[C@@H]1C(=O)C(C(N)=O)=C(O)[C@@]2(O)C(=O)C3=C(O)c4c(O)cccc4[C@@](C)(O)[C@H]3[C@H](O)[C@@H]12 [Oxytetracycline Dihydrate] | -0.76 |
| CC(C)N(CCC(C(N)=O)(c1ccccc1)c1ccccn1)C(C)C (stereo not given) [Disopyramide] | 2.35 |
| Nc1nc(N)nc(NC2CC2)n1 [Cyromazine] | 0.49 |
| COc1ccc(C(CN(C)C)C2(O)CCCCC2)cc1 (stereo not given) [Venlafaxine] | -0.75 |
| CC[C@H]1[C@@H]2C[C@H]3[C@@H]4N(C)c5ccccc5[C@]45C[C@@H]([C@@H]2[C@H]5O)N3[C@@H]1O [Ajmaline] | -0.67 |
| CN1[C@@H]2C[C@@H](OC(=O)[C@H](CO)c3ccccc3)C[C@H]1[C@@H]1O[C@@H]12 [Scopolamine HBr trihydrate] | -0.39 |
| CC(C)=CCOc1c2occc2cc2ccc(=O)oc12 [Imperatorin] | 1.37 |
| CC[C@H]1CN2CC[C@]3(C(=O)Nc4ccccc43)[C@@H]2C[C@@H]1/C(=C\OC)C(=O)OC [Rhynchophylline] | -0.82 |
| C[N+](C)(C)CCCCCCCCCC[N+](C)(C)C [Decamethonium Bromide] | -0.55 |
| CCOC(=O)Nc1ccc(NCc2ccc(F)cc2)cc1N [Retigabine] | -0.58 |
| CCN(C)C(=O)Oc1cccc([C@H](C)N(C)C)c1 [Rivastigmine] | -0.94 |
| Cc1cc(C(C#N)c2ccc(Cl)cc2)c(Cl)cc1NC(=O)c1cc(I)cc(I)c1O (stereo not given) [Closantel] | 1.28 |
| CN1[C@@H]2CC[C@H]1C[C@@H](OC(=O)C(CO)c1ccccc1)C2 (stereo not given in full) [Atropine sulfate monohydrate] | -0.2 |
| CN(C)C(=O)Oc1cccc([N+](C)(C)C)c1 [Neostigmine Bromide] | 0.65 |
| Cn1cc(C2=C(c3cn(C4CCN(Cc5ccccn5)CC4)c4ccccc34)C(=O)NC2=O)c2ccccc21 | -1.15 |
| CN[C@@H]1[C@@H](O)[C@@H](O[C@@H]2[C@@H](O)[C@H](O[C@H]3O[C@H](CN)CC[C@H]3N)[C@@H](N)C[C@H]2N)OC[C@]1(C)O.CN[C@@H]1[C@@H](O)[C@@H](O[C@@H]2[C@@H](O)[C@H](O[C@H]3O[C@H]([C@@H](C)N)CC[C@H]3N)[C@@H](N)C[C@H]2N)OC[C@]1(C)O.CN[C@@H]1[C@@H](O)[C@@H](O[C@@H]2[C@@H](O)[C@H](O[C@H]3O[C@H]([C@@H](C)NC)CC[C@H]3N)[C@@H](N)C[C@H]2N)OC[C@]1(C)O [Gentamicin Sulfate] | -0.91 |
| CCN(CC)CCOC(=O)C(O)(c1ccccc1)c1ccccc1 [Benactyzine hydrochloride] | 0.45 |
| O=c1[nH]c2ccccc2n1CCCN1CCC(n2c(=O)[nH]c3cc(Cl)ccc32)CC1 [Domperidone] | 0.55 |
| CC[C@@]1(O)C(=O)OCc2c1cc1n(c2=O)Cc2cc3ccccc3nc2-1 [Camptothecin] | -0.35 |
| COc1ccc(C(CN(C)C)C2(O)CCCCC2)cc1 (stereo not given) [Venlafaxine HCl] | 0.66 |

| Compound | z-score of subpopulation abundance |
| --- | --- |
| COc1ccc(C=O)cc1 [p-Anisaldehyde] | -0.63 |
| CN1[C@@H]2CC[C@H]1C[C@@H](OC(=O)[C@H](CO)c1ccccc1)C2 [Hyoscyamine] | 0.64 |
| C=CN1CCCC1=O.II [Povidone iodine] | 0.47 |
| Cc1cc(O)ccc1Cl [Chlorocresol] | -0.62 |
| O=c1cccc2n1C[C@@H]1CNC[C@H]2C1 [Cytisine] | 0.2 |
| O=C(O[C@H]1C[N+]2(CCCOc3ccccc3)CCC1CC2)C(O)(c1cccs1)c1cccs1 [Aclidinium Bromide] | -1.04 |
| COc1ccc2c3c([nH]c2c1)C(C)=NCC3 [Harmaline] | 2.48 |
| CN(C)[C@@H]1C(=O)C(C(N)=O)=C(O)[C@@]2(O)C(=O)C3=C(O)c4c(O)cccc4[C@@](C)(O)[C@H]3C[C@@H]12 [Tetracycline HCl] | -0.47 |
| Oc1cccc2cccnc12 [8-Hydroxyquinoline] | -1.01 |
| C[CH2][Hg][S]c1ccccc1C(=O)[O-].[Na+] [Thimerosal] | -2.54 |
| CNC1CC(N)C(O)C(OC2OC(CO)C(O)C3OC4(OC(C(N)CO)C(O)C(O)C4O)OC23)C1O (stereo not given) [Hygromycin B] | 0.12 |
| Nc1ccncc1 [4-Aminopyridine] | 0.44 |
| C[N+]12CCC(CC1)C(OC(=O)C(O)(c1ccccc1)c1ccccc1)C2 (stereo not given) [Clidinium Bromide] | 0.14 |
| CN(C)[C@@H]1C(=O)C(C(N)=O)=C(O)[C@@]2(O)C(=O)C3=C(O)c4c(O)cccc4[C@@](C)(O)[C@H]3[C@H](O)[C@@H]12 [Oxytetracycline (Terramycin)] | 0.2 |
| CCC1=C[C@H]2CN3CCc4c([nH]c5ccccc45)[C@](C(=O)OC)(C2)[C@H]13 [Catharanthine] | -0.77 |
| CCCN1C[C@H](CSC)C[C@@H]2c3cccc4[nH]cc(c34)C[C@H]21 [Pergolide Mesylate] | 0.12 |
| CC(=O)O[C@H]1C[C@@H]2CC[C@@H]3[C@H](CC[C@@]4(C)[C@H]3C[C@H]([N+]3(C)CCCCC3)[C@@H]4OC(C)=O)[C@@]2(C)C[C@@H]1[N+]1(C)CCCCC1 [Pancuronium dibromide] | -0.47 |
| C=C(C)[C@H]1Cc2c(ccc3c2O[C@@H]2COc4cc(OC)c(OC)cc4[C@@H]2C3=O)O1 [Rotenone (Barbasco)] | 0.46 |
| C[C@@H]1O[C@@H](O[C@H]2C[C@@H](O)[C@]3(CO)[C@H]4[C@H](O)C[C@]5(C)[C@@H](C6=CC(=O)OC6)CC[C@]5(O)[C@@H]4CC[C@]3(O)C2)[C@H](O)[C@H](O)[C@H]1O [Ouabain] | -0.43 |
| CN(C)C(=O)Oc1ccc[n+](C)c1 [Pyridostigmine Bromide] | 0.3 |
